According to PubChem BioAssay AID1159580 (chemical genetic matrix, 2015):
Where “and” joins values, the source holds several entries; their conditions need not be identical. Equal entries are not always repeated. Hit rate of the full screen: of about 5,500 compounds, about 2,000 (36%) were called active. Another 18% or so got no clear call; they are omitted. No stated cut-off is given here; in the data, active means normalized growth mostly below about 0.91 (no sharp cut-off); inconclusive means no clear call, values can overlap the other calls; inactive means mostly above about 0.92. This is one part of the list.

Assay: chemical genetic growth profiling, strain panel (AID 1159580);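 further: tested at 20 µM; growth read once vehicle control cultures reached saturation at 30 °C; 1 = growth at the plate median or of vehicle wells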
Conditions: growth OD

Measured: normalized growth

NCCSSCCN
inactive: S. cerevisiae deletion strains, locus YKL009W, strain mrt4, stronger effect = lower value 1.03 | S. cerevisiae deletion strains, locus YKL068W, stronger effect = lower value 1.01 | S. cerevisiae deletion strains, locus YKL085W, strain MDH1 (second series), stronger effect = lower value 1.01 | S. cerevisiae deletion strains, locus YKL085W, strain MDH1, stronger effect = lower value 1.01 | S. cerevisiae deletion strains, locus YKL160W, strain elf1, stronger effect = lower value 0.995 | S. cerevisiae deletion strains, locus YKL190W, strain CNB1, stronger effect = lower value 1.01 | S. cerevisiae deletion strains, locus YKR001C, strain vps1, stronger effect = lower value 1.02 | S. cerevisiae deletion strains, locus YKR026C, strain gcn3, stronger effect = lower value 0.993 | S. cerevisiae deletion strains, locus YKR091W, strain srl3, stronger effect = lower value 0.993 | S. cerevisiae deletion strains, locus YLL001W, strain dnm1, stronger effect = lower value 0.978 | S. cerevisiae deletion strains, locus YLL026W, stronger effect = lower value 0.989 | S. cerevisiae deletion strains, locus YLL041C, strain sdh2, stronger effect = lower value 0.997 | S. cerevisiae deletion strains, locus YLR027C, strain aat2, stronger effect = lower value 0.99 | S. cerevisiae deletion strains, locus YLR039C, strain RIC1, stronger effect = lower value 1.02 | S. cerevisiae deletion strains, locus YLR058C, strain SHM2, stronger effect = lower value 1.01 | S. cerevisiae deletion strains, locus YLR102C, strain apc9, stronger effect = lower value 0.994 | S. cerevisiae deletion strains, locus YLR113W, strain HOG1, stronger effect = lower value 1.05 | S. cerevisiae deletion strains, locus YLR221C, strain rsa3, stronger effect = lower value 0.998 | S. cerevisiae deletion strains, locus YLR258W, strain gsy2, stronger effect = lower value 0.996 | S. cerevisiae deletion strains, locus YLR262C, strain YPT6 (second series), stronger effect = lower value 0.994 | S. cerevisiae deletion strains, locus YLR262C, strain YPT6, stronger effect = lower value 1.02 | S. cerevisiae deletion strains, locus YLR268W, strain sec22, stronger effect = lower value 1.05 | S. cerevisiae deletion strains, locus YLR320W, strain mms22, stronger effect = lower value 1 | S. cerevisiae deletion strains, locus YLR330W, strain CHS5, stronger effect = lower value 1.01 | S. cerevisiae deletion strains, locus YLR342W, strain FKS1 (second series), stronger effect = lower value 1 | S. cerevisiae deletion strains, locus YLR342W, strain FKS1, stronger effect = lower value 0.983 | S. cerevisiae deletion strains, locus YLR357W, strain rsc2, stronger effect = lower value 0.979 | S. cerevisiae deletion strains, locus YLR370C, strain arc18, stronger effect = lower value 0.993 | S. cerevisiae deletion strains, locus YLR371W, strain rom2, stronger effect = lower value 1.01 | S. cerevisiae deletion strains, locus YLR384C, strain iki3, stronger effect = lower value 0.987 | S. cerevisiae deletion strains, locus YLR418C, strain cdc73, stronger effect = lower value 0.999 | S. cerevisiae deletion strains, locus YML016C, strain PPZ1, stronger effect = lower value 1 | S. cerevisiae deletion strains, locus YML032C, strain rad52, stronger effect = lower value 1.03 | S. cerevisiae deletion strains, locus YML120C, strain ndi1, stronger effect = lower value 0.995 | S. cerevisiae deletion strains, locus YML124C, strain tub3, stronger effect = lower value 1 | S. cerevisiae deletion strains, locus YMR058W, strain fet3, stronger effect = lower value 1 | S. cerevisiae deletion strains, locus YMR078C, strain ctf18, stronger effect = lower value 1.01 | S. cerevisiae deletion strains, locus YMR125W, strain sto1, stronger effect = lower value 1 | S. cerevisiae deletion strains, locus YMR129W, stronger effect = lower value 1 | S. cerevisiae deletion strains, locus YMR205C, strain PFK2, stronger effect = lower value 0.992 | S. cerevisiae deletion strains, locus YMR223W, strain ubp8, stronger effect = lower value 0.981 | S. cerevisiae deletion strains, locus YMR231W, strain pep5, stronger effect = lower value 1 | S. cerevisiae deletion strains, locus YMR263W, strain SAP30, stronger effect = lower value 1.03 and 1 | S. cerevisiae deletion strains, locus YMR307W, strain GAS1, stronger effect = lower value 0.996 | S. cerevisiae deletion strains, locus YNL067W, strain RPL9B, stronger effect = lower value 1.03 | S. cerevisiae deletion strains, locus YNL071W, strain lat1, stronger effect = lower value 1 | S. cerevisiae deletion strains, locus YNL128W, strain TEP1, stronger effect = lower value 1.02 and 1 | S. cerevisiae deletion strains, locus YNL153C, strain GIM3, stronger effect = lower value 1.03 | S. cerevisiae deletion strains, locus YNL175C, strain NOP13, stronger effect = lower value 1 | S. cerevisiae deletion strains, locus YNL183C, strain NPR1, stronger effect = lower value 1 | S. cerevisiae deletion strains, locus YNL197C, strain WHI3, stronger effect = lower value 1.02 | S. cerevisiae deletion strains, locus YNL209W, strain ssb2, stronger effect = lower value 1 | S. cerevisiae deletion strains, locus YNL224C, strain SQS1, stronger effect = lower value 1 | S. cerevisiae deletion strains, locus YNL233W, strain BNI4, stronger effect = lower value 1.02 | S. cerevisiae deletion strains, locus YNL248C, strain rpa49, stronger effect = lower value 0.998 | S. cerevisiae deletion strains, locus YNL250W, strain rad50, stronger effect = lower value 0.999 | S. cerevisiae deletion strains, locus YNL271C, strain bni1, stronger effect = lower value 1.01 | S. cerevisiae deletion strains, locus YNL298W, strain CLA4, stronger effect = lower value 1 | S. cerevisiae deletion strains, locus YNL307C, strain MCK1, stronger effect = lower value 1.01 | S. cerevisiae deletion strains, locus YNL322C, strain KRE1 (second series), stronger effect = lower value 0.998 | S. cerevisiae deletion strains, locus YNL322C, strain KRE1, stronger effect = lower value 1.01 and 0.988 | S. cerevisiae deletion strains, locus YNR049C, strain mso1, stronger effect = lower value 1 | S. cerevisiae deletion strains, locus YNR052C, strain pop2, stronger effect = lower value 1 | S. cerevisiae deletion strains, locus YOL006C, strain TOP1, stronger effect = lower value 1.08 | S. cerevisiae deletion strains, locus YOL012C, strain htz1 0.933 | S. cerevisiae deletion strains, locus YOL147C, strain pex11, stronger effect = lower value 1 | S. cerevisiae deletion strains, locus YOR001W, strain rrp6, stronger effect = lower value 0.989 | S. cerevisiae deletion strains, locus YOR061W, strain CKA2, stronger effect = lower value 1.01 | S. cerevisiae deletion strains, locus YOR069W, strain VPS5, stronger effect = lower value 1.01 | S. cerevisiae deletion strains, locus YOR070C, strain gyp1, stronger effect = lower value 0.999 | S. cerevisiae deletion strains, locus YOR080W, strain dia2, stronger effect = lower value 1 | S. cerevisiae deletion strains, locus YOR083W, strain WHI5 (second series), stronger effect = lower value 1.01 | S. cerevisiae deletion strains, locus YOR083W, strain WHI5, stronger effect = lower value 0.99 | S. cerevisiae deletion strains, locus YOR106W, strain vam3, stronger effect = lower value 0.985 | S. cerevisiae deletion strains, locus YOR136W, strain idh2, stronger effect = lower value 0.991 | S. cerevisiae deletion strains, locus YOR144C, strain elg1, stronger effect = lower value 1.01 | S. cerevisiae deletion strains, locus YOR184W, strain ser1, stronger effect = lower value 0.966 | S. cerevisiae deletion strains, locus YOR231W, strain MKK1, stronger effect = lower value 1.09 | S. cerevisiae deletion strains, locus YOR265W, strain rbl2, stronger effect = lower value 0.993 | S. cerevisiae deletion strains, locus YOR270C, strain vph1, stronger effect = lower value 1.02 | S. cerevisiae deletion strains, locus YOR290C, strain snf2, stronger effect = lower value 1.01 | S. cerevisiae deletion strains, locus YOR316C, strain cot1, stronger effect = lower value 1.01 | S. cerevisiae deletion strains, locus YPL051W, strain arl3, stronger effect = lower value 0.982 | S. cerevisiae deletion strains, locus YPL055C, strain LGE1, stronger effect = lower value 0.994 | S. cerevisiae deletion strains, locus YPL078C, strain atp4, stronger effect = lower value 0.998 | S. cerevisiae deletion strains, locus YPL106C, strain sse1, stronger effect = lower value 0.984 | S. cerevisiae deletion strains, locus YPL240C, strain hsp82, stronger effect = lower value 0.991 | S. cerevisiae deletion strains, locus YPL241C, strain CIN2, stronger effect = lower value 1.01 | S. cerevisiae deletion strains, locus YPL256C, strain CLN2, stronger effect = lower value 1.07 | S. cerevisiae deletion strains, locus YPR119W, strain clb2, stronger effect = lower value 1.01 | S. cerevisiae deletion strains, locus YPR141C, strain kar3, stronger effect = lower value 0.997 | S. cerevisiae deletion strains, locus YPR163C, strain tif3, stronger effect = lower value 1.01 | S. cerevisiae deletion strains, locus YPR167C, strain met16, stronger effect = lower value 1 | S. cerevisiae deletion strains, strain wtn01, stronger effect = lower value 1.03 | S. cerevisiae strains, strain wild type, stronger effect = lower value 1.01
